This is an account of results in PubChem BioAssay (NCATS).

Results filed as inconclusive are left out. Activity calls are given as the source filed them. Unless noted, calls follow the shape of the dose curve; as a rule, active = well fitted curve in either direction with a large enough effect (not every such curve was filed as active); inconclusive = small, poorly fitted or top-dose-only effect, or another doubt; inactive = flat fitted curve, though single readings scatter.

A short description of assay [1]: AP1 Signaling Pathway (AID 357). Also: % is scaled to controls: 0 for no effect and ±100 for the full control effect. The note with it: ME-180 AP-1-bla reporter, EGF-induced, beta-lactamase ratio, 5 h; at 7.69 µM (top of the series) unless noted. In short, it runs like this: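 In this screen, ME-180 cells in Opti-MEM with 0.5% dialyzed FBS received EC50 EGF and compound titrations for 5 h. AP-1 reporter beta-lactamase was detected via CCF4 ratio, giving AC50 for positive and negative modulators.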

A short description of assay [2]: NFAT Signaling Pathway (AID 444).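 Also: carbachol stimulus at about its EC50 of 1 µM final; % is scaled to controls: 0 for no effect and ±100 for the full control effect.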 Conditions: Jurkat NFAT-bla M1, carbachol, beta-lactamase ratio, 5 h; at 7.69 µM (top of the series) unless noted. Summed up:
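Jurkat cells with NFAT-driven β-lactamase reporter and co-expressed M1 receptor, stimulated with carbachol (final 1 uM, ~EC50), compound titration, 5 h at 37 °C. CCF4 loaded 1 h at RT; 460/530 nm ratio gave %activity and AC50.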

Assay [3] is described as follows: Stat Signaling Pathway (AID 446).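 Also: ME-180 cervical cancer cells given 40 pM IL-6 alongside compound; SIE-controlled beta-lactamase reporter measured as 460/530 nm FRET emission ratio; % is scaled to controls: 0 for no effect and ±100 for the full control effect.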 Conditions: ME-180 SIE beta-lactamase reporter, IL-6 stimulated, 5 h; at 7.69 µM (top of the series) unless noted. Summed up: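 Reporter line: ME-180 cervical carcinoma, SIE-beta-lactamase. Treatment: compound with 40 pM IL-6, 5 hrs, 37 C, in low-serum OPTI-MEM with 10 mM HEPES pH 7.3. Detection: 460/530 nm fluorescence.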
The target in assay [4] is Glucocorticoid receptor (Homo sapiens) (UniProt P04150). The assay can be described thus: GR-GFP Redistribution (AID 450;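 active = compounds whose dose series gives a full or clear partial fitted curve of increased nuclear translocation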; also: potency is read from the fitted curve at half-maximal effect). Conditions: U2OS GR-GFP nuclear translocation, laser cytometry, 2 h.
Sequence of Glucocorticoid receptor (Homo sapiens) (P04150 whole entry, looked up): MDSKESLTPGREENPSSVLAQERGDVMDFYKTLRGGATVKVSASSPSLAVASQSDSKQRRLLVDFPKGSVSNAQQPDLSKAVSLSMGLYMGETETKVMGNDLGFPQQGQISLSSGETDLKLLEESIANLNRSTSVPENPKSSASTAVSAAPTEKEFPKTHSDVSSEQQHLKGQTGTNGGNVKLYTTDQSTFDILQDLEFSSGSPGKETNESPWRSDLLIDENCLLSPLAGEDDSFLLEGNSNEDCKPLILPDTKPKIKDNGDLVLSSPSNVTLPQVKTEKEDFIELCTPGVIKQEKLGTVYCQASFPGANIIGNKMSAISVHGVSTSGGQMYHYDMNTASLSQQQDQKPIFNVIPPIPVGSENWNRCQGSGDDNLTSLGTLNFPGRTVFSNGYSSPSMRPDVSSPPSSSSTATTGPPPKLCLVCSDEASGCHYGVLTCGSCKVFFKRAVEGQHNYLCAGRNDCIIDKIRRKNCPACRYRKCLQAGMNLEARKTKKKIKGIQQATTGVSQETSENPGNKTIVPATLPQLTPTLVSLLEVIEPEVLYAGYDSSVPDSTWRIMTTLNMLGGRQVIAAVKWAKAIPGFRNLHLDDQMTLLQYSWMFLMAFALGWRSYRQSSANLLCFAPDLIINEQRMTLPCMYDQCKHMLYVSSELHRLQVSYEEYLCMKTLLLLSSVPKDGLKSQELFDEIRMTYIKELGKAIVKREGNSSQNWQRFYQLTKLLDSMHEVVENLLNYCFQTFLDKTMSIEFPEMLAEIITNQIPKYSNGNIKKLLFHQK
The target is the same in assay [5]. The assay can be described thus: GR-EFC Redistribution (AID 451; calls by dose curve; also: potency is read from the fitted curve at half-maximal effect). The note with it: CHO-K1 GR-EFC translocation, beta-gal luminescence, 2 h. Summed up:
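CHO-K1 cells expressing nuclear EA and GR-ED fragments of b-gal; compounds titrated up to 46 uM final, 2 h at 37 C. GR nuclear translocation read as complemented b-gal luminescence after 1 h RT detection.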

The target of assay [6] is Mitogen-activated protein kinase 10 (Mus musculus) (UniProt Q61831). The assay can be described thus: JNK3 AlphaScreen Assay (AID 530).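 Also: kinase came from lysate of stimulated human HepG2 cells; signal reports phosphorylation of biotinylated GST-cJun 1-79 at Ser73 with 10 µM ATP; % is scaled to controls: 0 for no effect and ±100 for the full control effect.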 In short, it runs like this: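 qHTS format: compounds tested as titrations against IL-1beta/TNF-alpha-activated HepG2 lysate JNK3 with biotin-GST-cJun substrate and 10 uM ATP at room temperature. Loss of anti-phospho-cJun AlphaScreen signal indicates inhibition.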

The target in assay [7] is 3',5'-cyclic-AMP phosphodiesterase 4B (Homo sapiens) (UniProt Q07343). The assay can be described thus: qHTS Assay for Inhibitors of PDE-IV (AID 607; active = well fitted activation curve with a large enough effect in the main read-out, with a control signal flat, not every such curve was filed as active; also: % of control where 0% means no effect). Summed up:
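Cell-based read-out of cAMP via a modified cyclic nucleotide-gated channel and membrane potential dye (535/590 nm) in HEK293 cells expressing PDE4 endogenously. Compounds tested up to 22.9 uM final; 100 uM RO 20-1724 reference.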
In general terms: In qHTS, concentration-response curves come from the screen itself.

A short description of assay [8]: qHTS Assay for Lipid Storage Modulators (AID 1519; calls by dose curve). The note with it: Drosophila S3 cells, BODIPY lipid droplet/cell ratio, laser cytometry, cells loaded with oleic acid; for activity change, negative = inhibition: at 57.5 µM (top of the series). Summed up:
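Cells seeded at 5,000 per well were treated with compounds over a concentration series and loaded with oleic acid (400 uM, as added). Lipid droplet fluorescence (488 nm excitation, 500-530 nm channel) was read by laser-scanning cytometry and normalized to 20 uM Triacsin C.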

Assay [9] has as its target Ubiquitin carboxyl-terminal hydrolase 1 (Homo sapiens) (UniProt O94782). Description: Inhibitors of USP1/UAF1: Pilot qHTS (AID 504865; active = well fitted inhibition curve with a large enough effect;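 also: rhodamine fluorescence freed from ubiquitin-rhodamine substrate followed over time; top concentration of the series differs between compounds; % is scaled to controls: 0 for no effect and ±100 for the full control effect; nearly all actives have a fitted effect of over 35% in size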). In short, it runs like this:
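USP1/UAF1 complex at 1 nM preincubated 15 min at room temperature with compound, then Ub-Rho substrate added at 150 nM final. Fluorescence (480/540 nm) read kinetically in 50 mM HEPES pH 7.8, 0.5 mM EDTA, 1 mM TCEP, 0.1 mg/ml BSA, 0.01% Tween-20.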

Assay [10] has as its target Cytochrome P450 1A2 (Homo sapiens) (UniProt P05177). Description: p450-cyp1a2 (AID 410; calls by dose curve; also: potency is read from the fitted curve at half-maximal effect). Summed up: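 Human CYP1A2 (20nM) demethylated Luciferin-ME at its Km (100uM) in 100mM KPO4. After 10 min compound preincubation, NADPH regeneration ran the reaction 60 min at room temperature. Luciferin was read by luminescence, normalized to 57 uM furafylline.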
Setting [11] is: measured here: cell count channel max response.
[12] abbreviates: measured here: lipid channel max response.

Sequence of 3',5'-cyclic-AMP phosphodiesterase 4B (Homo sapiens) (Q07343 whole entry, looked up): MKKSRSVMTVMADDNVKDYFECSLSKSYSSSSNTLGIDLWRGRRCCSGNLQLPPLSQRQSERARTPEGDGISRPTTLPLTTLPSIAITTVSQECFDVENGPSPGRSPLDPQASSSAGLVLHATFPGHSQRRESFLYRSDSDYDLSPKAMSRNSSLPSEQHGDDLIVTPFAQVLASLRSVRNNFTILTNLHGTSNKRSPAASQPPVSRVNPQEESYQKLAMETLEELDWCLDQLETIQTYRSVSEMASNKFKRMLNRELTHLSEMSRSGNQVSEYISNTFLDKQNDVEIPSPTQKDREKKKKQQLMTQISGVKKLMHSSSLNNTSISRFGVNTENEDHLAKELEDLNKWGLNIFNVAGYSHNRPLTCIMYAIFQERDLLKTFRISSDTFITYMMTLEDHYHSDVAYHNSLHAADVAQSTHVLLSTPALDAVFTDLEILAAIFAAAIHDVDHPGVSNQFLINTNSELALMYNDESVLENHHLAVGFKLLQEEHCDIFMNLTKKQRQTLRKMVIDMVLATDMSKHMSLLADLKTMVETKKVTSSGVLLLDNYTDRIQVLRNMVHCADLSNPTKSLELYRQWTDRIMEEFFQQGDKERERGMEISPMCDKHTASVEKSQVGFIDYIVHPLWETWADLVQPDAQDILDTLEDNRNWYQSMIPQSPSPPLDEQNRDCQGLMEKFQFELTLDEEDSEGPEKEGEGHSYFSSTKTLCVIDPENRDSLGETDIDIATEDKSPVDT
Sequence of Ubiquitin carboxyl-terminal hydrolase 1 (Homo sapiens) (O94782 whole entry, looked up): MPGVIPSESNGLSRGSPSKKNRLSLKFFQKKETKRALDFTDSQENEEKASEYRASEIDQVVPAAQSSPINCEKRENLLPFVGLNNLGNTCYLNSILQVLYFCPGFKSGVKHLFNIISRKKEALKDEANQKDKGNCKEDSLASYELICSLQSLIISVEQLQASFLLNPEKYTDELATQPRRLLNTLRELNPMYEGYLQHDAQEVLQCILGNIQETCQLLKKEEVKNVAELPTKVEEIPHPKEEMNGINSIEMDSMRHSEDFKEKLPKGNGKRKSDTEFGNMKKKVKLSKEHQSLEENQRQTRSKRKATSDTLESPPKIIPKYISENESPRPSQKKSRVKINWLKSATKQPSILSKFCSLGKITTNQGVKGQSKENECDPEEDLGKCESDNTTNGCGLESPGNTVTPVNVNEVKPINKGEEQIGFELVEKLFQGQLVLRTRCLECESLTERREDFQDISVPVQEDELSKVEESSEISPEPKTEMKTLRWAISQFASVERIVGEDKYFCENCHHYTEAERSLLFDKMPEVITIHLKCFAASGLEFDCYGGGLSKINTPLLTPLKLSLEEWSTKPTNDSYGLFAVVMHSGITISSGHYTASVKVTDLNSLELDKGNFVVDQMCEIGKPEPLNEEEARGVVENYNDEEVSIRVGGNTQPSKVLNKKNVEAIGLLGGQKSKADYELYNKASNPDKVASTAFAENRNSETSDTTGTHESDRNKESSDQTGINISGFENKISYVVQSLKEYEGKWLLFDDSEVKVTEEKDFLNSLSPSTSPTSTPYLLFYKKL
Sequence of Cytochrome P450 1A2 (Homo sapiens) (P05177 whole entry, looked up): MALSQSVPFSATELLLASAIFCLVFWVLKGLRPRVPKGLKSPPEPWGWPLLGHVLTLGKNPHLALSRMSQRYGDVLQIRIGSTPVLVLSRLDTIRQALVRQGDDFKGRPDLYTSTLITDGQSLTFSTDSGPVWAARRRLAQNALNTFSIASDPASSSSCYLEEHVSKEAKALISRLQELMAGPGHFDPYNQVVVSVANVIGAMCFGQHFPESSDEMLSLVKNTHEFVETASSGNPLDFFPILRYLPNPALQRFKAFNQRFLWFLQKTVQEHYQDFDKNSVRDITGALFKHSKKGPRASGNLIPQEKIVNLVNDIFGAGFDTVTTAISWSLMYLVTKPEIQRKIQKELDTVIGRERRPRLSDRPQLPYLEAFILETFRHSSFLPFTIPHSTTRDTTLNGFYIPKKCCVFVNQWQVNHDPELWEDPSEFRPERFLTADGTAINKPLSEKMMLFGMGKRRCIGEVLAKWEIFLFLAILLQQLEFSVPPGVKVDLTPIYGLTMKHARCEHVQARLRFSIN

With `CN(C)C(=O)c1ccc(-c2ccc3ncnc(NCc4cccnc4)c3c2)cc1`, the values for the activity change, negative = inhibition in assay [1], in assay [2] and in [8] were -3.5% (inactive), 14% (inactive) and 8.52% (inactive), respectively. The activity, negative = inhibition in assay [3] is -1.99% (inactive). For the same compound, the Potency in assay [4] and in assay [5] was > 46 µM (inactive) each time. In addition, the Potency entry in assay [6], in assay [7] and in assay [9] was “inactive” in each case. In addition, the max response in assay [8] (setting [11]) turned out to be 9.7%; in assay [8] (setting [12]), 16.7%.

`CN1CCN(c2ccnc(-c3ccccc3C(F)(F)F)n2)CC1`: the activity change, negative = inhibition in assay [1] was 8.46% (inactive); in assay [8] it was 3.24% (inactive). Moreover, the activity, negative = inhibition in assay [3] is 3.89% (inactive). For the same compound, the Potency in assay [4] and in assay [5] was > 46 µM (inactive) each time. The Potency result in assay [6] and in assay [9] was “inactive” in each case. For the same compound, the max response was -19.5% in assay [8] (setting [11]) and -14.8% in assay [8] (setting [12]).

As for `COc1ccccc1CNc1ncnc2ccc(-c3ccc(N(C)C)cc3)cc12`, the figures for the Potency in assay [10], in [4] and in assay [5] were 0.794 µM (active), > 46 µM (inactive) and > 46 µM (inactive), respectively. The activity, negative = inhibition in assay [3] is -7.61% (inactive). The Potency entry in [7] is “inactive”. Also, the activity change, negative = inhibition in [8] was 3.4% (inactive). Also, the max response in assay [8] (setting [11]) was -18%; in assay [8] (setting [12]) it was -15%.

For `O=c1c(-c2cccs2)nc2cnc(Oc3cccc(Cl)c3)nc2n1C1CC1`, in assay [4], the Potency was > 9.22 µM (inactive). Besides, the Potency entry in assay [6] was “inactive”. In addition, the activity change, negative = inhibition in assay [8] is -23.5% (inactive). Also, the max response was 0.533% in [8] (setting [11]) and -23.3% in [8] (setting [12]).

Regarding `Cc1cccc(CNc2ncnc3ccc(-c4cccc(NS(C)(=O)=O)c4)cc23)c1`, the activity change, negative = inhibition in [2] is 12.3% (inactive); in assay [8] it was -4.87% (inactive). Moreover, in assay [3], the activity, negative = inhibition is -1.79% (inactive). In addition, the Potency in assay [4] and in [5] was > 46 µM (inactive) in each case. Besides, the Potency entry in assay [6] and in [7] was “inactive” throughout. Also, the max response is -15.4% in [8] (setting [11]) and -18.6% in assay [8] (setting [12]).

Regarding `Cn1c(=O)c(-c2ccccc2)nc2cnc(N3CCNCC3)nc21`, the Potency in assay [10] was 12.6 µM (active); in assay [4] it was > 9.22 µM (inactive); in assay [5], > 46 µM (inactive). Besides, the Potency entry in [6] and in assay [7] was “inactive” each time. Also, the activity change, negative = inhibition in [8] is 5.44% (inactive). For the same compound, the max response in [8] (setting [11]) was determined as 18.4%; in assay [8] (setting [12]) it was 28.4%.

Turning to `N#Cc1ccc(CN2CCCC3(CCN(C(=O)c4cc(C(F)(F)F)cc(C(F)(F)F)c4)CC3)C2)cc1`, the activity change, negative = inhibition in assay [1] is 16.4% (inactive); in assay [8], 1.75% (inactive). The activity, negative = inhibition in [3] was -17.3% (inactive). Also, the Potency in assay [5] was > 46 µM (inactive). The Potency result in [6] and in [7] was “inactive” each time. Besides, the max response in assay [8] (setting [11]) worked out at 18.7%; in [8] (setting [12]) it was 26.7%.

Regarding `CN1CCN(c2nc(-c3cccc(NS(C)(=O)=O)c3)nc3ccccc23)CC1`, the activity change, negative = inhibition in assay [1] was 2.06% (inactive); in assay [2], 7.49% (inactive); in assay [8], 4.29% (inactive). For the same compound, the activity, negative = inhibition in assay [3] was -8.68% (inactive). The Potency in [4] and in assay [5] was > 46 µM (inactive) throughout. In addition, the Potency result in [6] and in assay [9] was “inactive” each time. Also, the max response in assay [8] (setting [11]) came to 7.68%; in assay [8] (setting [12]), 8.93%.

As for `COc1ccc(NC(=O)N2CCC3(CC2)CCN(C(=O)c2cc(C(F)(F)F)cc(C(F)(F)F)c2)CC3)cc1`, the figures for the activity change, negative = inhibition in [1] and in assay [8] were -5.96% (inactive) and -8% (inactive), respectively. Also, in [3], the activity, negative = inhibition was -5.72% (inactive). Besides, in assay [5], the Potency is > 46 µM (inactive). For the same compound, the Potency entry in assay [6] and in [7] was “inactive” each time. For the same compound, the max response in [8] (setting [11]) was 3.79%; in assay [8] (setting [12]), -1.48%.
